RE007 growth inh = qHTS Assay for Inhibitors of the HIV-1 protein Vpr. S. pombe RE007 Vpr strain, BacTiter-Glo ATP luminescence, 24 h. Potency, µM (series often up to 92.2 µM), actives largely listed as inhibitors. 360,000 tested, 0.21% active. AID 651644, 2012; active means well fitted falling curve with a large enough effect; inconclusive means small, poorly fitted or top-dose-only effect; inactive means no such curve, though single readings can be large or run the other way; further: nearly all actives have a fitted effect of over 50% in size
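Fission yeast RE007 carrying one integrated HIV-1 vpr copy, seeded at OD 0.01 in PMG+AL medium with 23 nL pinned compound. Grown 24 h at 30 degrees; viability read by BacTiter-Glo luminescence after 5 min.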
NS1 function inh = qHTS Assay for Inhibitors of Influenza NS1 Protein Function. Potency, µM (highest dose often 46.1 µM). 270,000 tested, 0.4% active; calls by dose curve; further: actives are rising curves; nearly all actives have a fitted effect of over 50% in size
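OD600 was taken as the measure of yeast growth restored by compound in an NS1-expressing S. cerevisiae strain. Cells had been washed out of glucose medium and diluted 1:100 into galactose -URA medium, pH 6.0.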
TbPYK inhibitor = qHTS of Trypanosoma Brucei Inhibitors. pyruvate kinase (Trypanosoma brucei), Q57TT1. TbPYK enzyme, Kinase-Glo Plus ATP luminescence, 45 min. Potency, µM (titrated, usually from 76.8 µM), usual class: inhibitors. 410,000 tested, 0.12% active. AID 624173, 2012; further: nearly all actives have a fitted effect of over 50% in size
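Luminescent Kinase-Glo Plus end-point after 45 min room-temperature reaction of T. brucei pyruvate kinase started with 130 uM ADP (final). Buffer TEA 50 mM pH 7.2 with KCl, MgCl2, BSA, Tween-20; titration-based qHTS with fitted concentration-effect curves.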
LmPK inhibitor = qHTS Assay for Inhibitors of Leishmania Mexicana Pyruvate Kinase (LmPK) | Potency, µM (series often up to 57.5 µM), hits mostly inhibitors | purified LmPK, Kinase-Glo ATP luminescence, 1 h | AID 1721, 2009 | 290,000 tested, 0.37% active | Q27686
Target sequence (Q27686 whole entry, looked up): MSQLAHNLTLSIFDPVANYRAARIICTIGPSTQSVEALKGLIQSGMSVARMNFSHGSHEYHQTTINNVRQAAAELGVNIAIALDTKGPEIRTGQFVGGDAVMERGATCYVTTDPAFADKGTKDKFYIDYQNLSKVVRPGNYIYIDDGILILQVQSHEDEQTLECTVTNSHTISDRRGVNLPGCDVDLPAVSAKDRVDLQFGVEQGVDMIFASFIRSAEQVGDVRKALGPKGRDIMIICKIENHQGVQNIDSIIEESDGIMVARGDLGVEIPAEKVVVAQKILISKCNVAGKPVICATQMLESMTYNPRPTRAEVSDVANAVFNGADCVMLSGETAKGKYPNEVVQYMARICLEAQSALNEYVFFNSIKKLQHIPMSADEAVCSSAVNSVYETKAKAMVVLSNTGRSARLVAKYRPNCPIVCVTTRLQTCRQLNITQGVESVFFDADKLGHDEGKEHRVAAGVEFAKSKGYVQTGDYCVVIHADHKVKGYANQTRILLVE
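Kinase-Glo luminescence read after 1 h RT reaction of 0.1 nM LmPK with 0.5 mM PEP and 0.1 mM ADP. Activity scaled between uninhibited and enzyme-free controls.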
Numbers stand for hits. Compounds with a hit are over-represented: about 0.77% of the library has one in this group of screens. Unless noted, the call rests on the fitted dose curve; in most records, active means well fitted curve in the direction sought with a large enough effect; inconclusive means small, poorly fitted or top-dose-only effect, or another doubt; inactive means no such curve, though single readings can be large; an effect the other way counts as inactive or inconclusive.

Results for CC(CNC(=O)c1cccnc1)NC(=O)c1cccnc1 (stereo not drawn) ?
TbPYK inhibitor: inactive

What do the screens show for `Cc1cc2cc(CNC(=O)c3ccc(S(=O)(=O)N4CCCCC4)cc3)ccc2n1C`?
RE007 growth inh: inactive; NS1 function inh: 1.26µM; TbPYK inhibitor: inactive; LmPK inhibitor: inactive

How did COc1cccc(NC(=O)C2CC(=O)n3cnnc3S2)c1 (stereo not drawn) do in these assays?
RE007 growth inh: 35.5µM; NS1 function inh: inactive; TbPYK inhibitor: inactive; LmPK inhibitor: inactive

Results for CCc1ccc(CNC(=O)c2ccc3c(c2)nc2n3CCCCC2)cc1 ?
TbPYK inhibitor: inactive

What do the screens show for `CCCOc1ccc(N2C(=O)CC(SCc3nc4ccccc4[nH]3)C2=O)cc1` (stereo not drawn)?
RE007 growth inh: 63µM; NS1 function inh: inactive; TbPYK inhibitor: inactive; LmPK inhibitor: inactive

Results for Cc1ncc([N+](=O)[O-])n1CCN=[N+]=[N-] ?
NS1 function inh: inactive

How did CCc1ccc(S(=O)(=O)Nc2cc(SCC(=O)O)c(O)c3ccccc23)cc1 do in these assays?
RE007 growth inh: inactive; NS1 function inh: inactive; TbPYK inhibitor: inconclusive; LmPK inhibitor: inconclusive

How did C/C(=N/OC(=O)c1c(F)cccc1F)c1nccs1 do in these assays?
RE007 growth inh: inactive; NS1 function inh: inactive; TbPYK inhibitor: inactive; LmPK inhibitor: 13µM

Results for CCC(C)(C)C1CCc2[nH]nc(C(=O)N/N=C(\C)c3ccco3)c2C1 (stereo not drawn) ?
RE007 growth inh: inactive; NS1 function inh: inactive; TbPYK inhibitor: inactive; LmPK inhibitor: inactive

What do the screens show for `O=C(OCC(=O)N1CCCC1=O)c1cc(Cl)ccc1O`?
RE007 growth inh: 16µM; TbPYK inhibitor: inactive

Results for CCc1n[nH]c(=S)n1/N=C/c1ccc(N(C)c2ccccc2)cc1 ?
RE007 growth inh: inactive; TbPYK inhibitor: inconclusive; LmPK inhibitor: inactive

What do the screens show for `O=C(Nc1ccncc1)C1COc2ccccc2O1` (stereo not drawn)?
RE007 growth inh: inactive; NS1 function inh: inactive; TbPYK inhibitor: inactive; LmPK inhibitor: inactive

How did COc1cc(OC)cc(-c2n[nH]c(=S)n2-c2ccc3c(c2)OCCO3)c1 do in these assays?
RE007 growth inh: inactive; NS1 function inh: inactive; TbPYK inhibitor: 2.5µM; LmPK inhibitor: inactive

What do the screens show for `COc1cc(OC)cc(-c2nc3cc(C)ccc3o2)c1`?
RE007 growth inh: inconclusive; NS1 function inh: inactive; TbPYK inhibitor: inactive; LmPK inhibitor: 14.1µM

Results for CCOc1ccccc1-n1c(N)c(C(=O)OC)c2nc3ccccc3nc21 ?
TbPYK inhibitor: inactive

How did O=C(Nc1ccc(NC(=O)c2cccc([N+](=O)[O-])c2)cc1)c1cccc([N+](=O)[O-])c1 do in these assays?
RE007 growth inh: inactive; NS1 function inh: inactive; TbPYK inhibitor: inactive; LmPK inhibitor: inactive

How did COc1ccc(S(=O)(=O)Nc2cc(Sc3ncn[nH]3)c(O)c3ccccc23)cc1 do in these assays?
RE007 growth inh: 31.6µM; NS1 function inh: inactive; LmPK inhibitor: 3.16µM

What do the screens show for `COc1cccc(NC(=O)C(=O)NCCc2csc(-c3ccc(C)cc3)n2)c1`?
TbPYK inhibitor: inactive

How did O=C(O)c1cc(C2CC2)nn1-c1ccccc1 do in these assays?
RE007 growth inh: inactive; NS1 function inh: inactive; TbPYK inhibitor: inactive; LmPK inhibitor: inactive

Results for CCc1ccc2oc(-c3cccc(N)c3)nc2c1 ?
RE007 growth inh: 10µM; NS1 function inh: inactive; TbPYK inhibitor: inactive; LmPK inhibitor: inconclusive

What do the screens show for `O=C(NCC1CCCO1)c1csc(Nc2cccc3ccccc23)n1` (stereo not drawn)?
RE007 growth inh: inactive; NS1 function inh: inactive; TbPYK inhibitor: inactive; LmPK inhibitor: 14µM

Results for O=C(c1ccc2c(c1)OCO2)c1cn(Cc2ccc(Cl)cc2)c2ccc(F)cc2c1=O ?
TbPYK inhibitor: inactive

How did CCn1c(-c2csc3ccccc23)n[nH]c1=S do in these assays?
RE007 growth inh: inactive; NS1 function inh: inactive; TbPYK inhibitor: inconclusive; LmPK inhibitor: 10µM

Results for O=C(O)CSC1CC(=O)N(c2cccc(Cl)c2)C1=O (stereo not drawn) ?
RE007 growth inh: inactive; NS1 function inh: inactive; TbPYK inhibitor: inactive; LmPK inhibitor: inactive

What do the screens show for `COc1ccc(OC)c(-n2c(-c3cc(-c4ccccc4)n[nH]3)n[nH]c2=S)c1`?
RE007 growth inh: inactive; NS1 function inh: inactive; TbPYK inhibitor: inconclusive; LmPK inhibitor: 10µM

Results for Nc1ncnc2c1ncn2[C@@H]1O[C@H](COP(=O)(O)OP(=O)(O)OP(=O)(O)O)[C@@H](O)[C@H]1O ?
RE007 growth inh: 3.16µM; TbPYK inhibitor: inactive

How did Cc1noc(C)c1C(=O)N1CCC[C@@]2(CCN(C(=O)Nc3ccccc3)C2)C1 do in these assays?
TbPYK inhibitor: inactive

Compound activity from PubChem BioAssay.
